PubChem BioAssay (NCATS)
Values joined by “and” are separate entries in the source; they are usually repeats but may differ in a detail not shown here. Identical values can stand only once. Results filed as inconclusive are left out. A number with no mark means an inactive call. Active and inactive are the calls of the source. Calls come from the whole dose curve; as a rule, active = well fitted inhibition curve with a large enough effect; inconclusive = small, poorly fitted or top-dose-only effect; inactive = flat fitted curve, though single readings scatter.

Each compound was assayed on NIH3T3 (assay: Cytotoxic Profiling of Annotated Libraries Using Quantitative High-Throughput Screening (AID 1296008; note: nearly all actives have a fitted effect of over 60% in size)). Settings: Five cell lines viability, CellTiter-Glo ATP luminescence, 48-72 h; max response: hits give low values.
In short: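 Cytotoxicity was measured as CellTiter-Glo ATP luminescence, read after 10 min at room temperature. Compound treatment of the cells lasted 48 or 72 hr at 37 degrees Celsius in a qHTS format.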
% is set by controls: 0 for no effect and ±100 for the full control effect.

First: CCN(Cc1ccncc1)C(=O)C(CO)c1ccccc1 (stereo unspecified)
Second: O=C(CCNNC(=O)c1ccncc1)NCc1ccccc1
The max response of the first is higher: -10.9% for the first, -21.8% for the second.

First: NC(=O)c1cn(Cc2c(F)cccc2F)nn1
Second: NC(Cc1ccc(Cl)cc1)C(=O)O (stereo unspecified)
The max response of the first is lower: -0.364% for the first, 4.7% for the second.

Going from `CCCCCN(CCCCC)C(=O)C(CCC(=O)O)NC(=O)c1ccc(Cl)c(Cl)c1` (stereo unspecified) to `CCCN(CCC)C(=O)C(CCC(=O)O)NC(=O)c1ccccc1` (stereo unspecified), the max response falls from -0.48% to -2.14%.

Going from `O=C1CC2(CCCC2)CC(=O)N1CCCCN1CCN(c2ncccn2)CC1` to `Cc1scc2c1N(C(=O)CN1CCN(C)CC1)c1ccccc1NC2=O`, the max response falls from -6.17% to -7.24%.

Going from `CCCN(CCC)CCc1cccc2c1CC(=O)N2` to `CCN(CC)CCNC(=O)c1ccc(NC(C)=O)cc1`, the max response rises from -15.5% to -3.76%.

Compared with `O=C(O)CN(CCOCCOCCN(CC(=O)O)CC(=O)O)CC(=O)O`, `CN(C)CCOC(=O)COc1ccc(Cl)cc1` is higher in max response: -0.882% for the first, 0.547% for the second.

First: Cc1ccc(/C(=C\CN2CCCC2)c2ccccn2)cc1
Second: NC(=Nc1ccccc1)Nc1ccccc1
The max response of the first is higher: 1.95% for the first, -0.581% for the second.

First: COc1cc(Cc2cnc(N)nc2N)cc(OC)c1OC
Second: CCCOc1ccccc1-c1nc2n[nH]nc2c(=O)[nH]1
The max response of the first is higher: -0.336% for the first, -1.31% for the second.

Compared with `CCCNC(C)C(=O)Nc1ccccc1C` (stereo unspecified), `Cc1cc(C)c(/C=C2\C(=O)Nc3ccccc32)[nH]1` is lower in max response: -0.782% for the first, -17.1% for the second.

First: Nc1c2c(nc3ccccc13)CCCC2O (stereo unspecified)
Second: CCN1CCc2nc(N)oc2CC1
The max response of the first is higher: 4.53% for the first, -2.66% for the second.

Compared with `NC(=O)c1ncn([C@@H]2O[C@H](CO)[C@@H](O)[C@H]2O)c1O`, `CCN1CCC[C@H]1CNC(=O)c1c(O)c(Cl)cc(Cl)c1OC` is higher in max response: -1.25% for the first, 1.49% for the second.

Compared with `Cc1nc2c([nH]1)c(=O)n(C)c(=O)n2Cc1ccco1`, `CCn1cc(C(=O)O)c(=O)c2cc3c(cc21)OCO3` is lower in max response: -4.53% for the first, -23.3% for the second.

Compared with `CC(=O)OC(C)C[N+](C)(C)C` (stereo unspecified), `NC/C=C/C(=O)O` is lower in max response: 2.06% for the first, -7.89% for the second.

`FC(F)(F)c1ccccc1-n1ccnc1` was tested, and the max response was -5.68%.

With `O=C(O)CCCCCCCC(=O)O` the outcome was “inactive”.
With `CC(=O)OCC1=C(C(=O)O)N2C(=O)[C@@H](NC(=O)Cc3cccs3)[C@H]2SC1` the outcome was “inactive”.
For `CNC1(C)C2CCC(C2)C1(C)C` (stereo unspecified), the outcome was “inactive”.
`CC(C)NNC(=O)c1ccncc1` was tested, and the outcome was “inactive”.
For `CC(=O)Nc1nnc(S(N)(=O)=O)s1`, the outcome was “inactive”.
`NC(=Nc1ccccc1)Nc1ccccc1` was tested, and the outcome was “inactive”.
In the case of `C[N+](C)(C)CCOC(=O)CCC(=O)OCC[N+](C)(C)C`, the outcome is reported as “inactive”.
For `CCN(CC)CC(=O)Nc1c(C)cccc1C`, the outcome was “inactive”.

`CCCCOCCOCCOCc1cc2c(cc1CCC)OCO2` was tested, and the max response was -13.2% and 0.929%.
